Measured values as given in PubChem BioAssay (NCI).
Compounds without any hit were thinned out: in the full panel of roughly 83,000, 20% have a hit.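 Cells were grown in 96-well plates and exposed to the test compound at a single concentration for 48 hours; results are reported as percent growth, with values below 10 considered active.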 A number with no mark means an inactive call. Activity calls are given as the source filed them.

System: SK-MEL-2 melanoma
Experiment: NCI-60 one-dose screen, 48 h (100 = growth as untreated, 0 = no growth, -100 = all killed)
Conditions: 10 µM unless noted

Row | SMILES | growth
1 | COc1cc2c(c(OC)c1OC)C(=O)CC(c1cccc(C(=O)Nc3cccc(Br)c3)c1)O2 (centres undefined) | 73.8%
2 | CCC(C)CC(N)O (centres undefined) | 128%
3 | S=C(N/N=C/c1cc(Cl)cc(Cl)c1)NC12CC3CC(CC(C3)C1)C2 | 116%
4 | CCCNC(=O)Oc1ccc(/C(=C(/CC)Cc2ccccc2)c2ccc(OCCN(CC)CC)cc2)cc1 | 101%
5 | O=CN/N=C/c1ccc(Cl)c([N+](=O)[O-])c1 | 41.1%
6 | CNc1ccc(Nc2ccc(S(=O)(=O)O)cc2)c2c1C(=O)c1ccccc1C2=O | 130%
7 | O=C(/C=C1\C(=O)N(Cc2ccccc2)c2ccccc21)c1ccc(OCCN2CCCCC2)cc1 | 88.6%
8 | Cc1ccc(C(=O)NN)cc1 | 119%
9 | CC1Cc2cc(F)ccc2-n2cccc21 (centres undefined) | 104%
10 | CCCCCCCCCCN1CC2CCCCC2C1 (centres undefined) | 95.2%
11 | O=C(Nc1ccc(Cl)c(Cl)c1)O/N=C\c1c(Cl)ccc([N+](=O)[O-])c1Cl | -4.77% (active)
12 | C/C(=C\c1ccc2ccccc2c1)[N+](=O)[O-] | 4.49% (active)
13 | CCCCCCCCC1OC1CCCCCCCC(=O)O (centres undefined) | 103%
14 | Cc1sc(NC(=O)c2ccc(C(C)(C)C)cc2)c(C(=O)O)c1C | 103%
15 | CN1NC(c2ccccc2)NN(C)C1=O | 110%
16 | COc1cc2cc3cc4cc(OC)c(OC)cc4c(C)[n+]3cc2cc1OC (tested in a mixture with another compound) | 69.5%
17 | CC(C)(C)C(=O)OCOP(=O)(OCOC(=O)C(C)(C)C)C1CC(O)N(O)C1=O (centres undefined) | 45.9%
18 | CC(=O)OC1/C=C\CC/C=C\C1 (centres undefined) | 109%
19 | O=C(/C=C\c1ccc(NCc2ccc(C(=O)O)cc2)cc1)CCl | 97%
20 | CCCCCCC(C)N(CC(C)(C)O)C(=O)c1ccc([N+](=O)[O-])cc1 (centres undefined) | 89.7%

Row | SMILES | growth
21 | COc1ccc(/C=N/c2cc(C(C)(C)C)nn2-c2ccccc2)cc1 | 124%
22 | COc1ccc(/C=C2\SC(=O)N(Cc3cc(=O)oc4ccc(OC)cc34)C2=O)cc1 | 99.9%
23 | CNCCCNCCCCNCCCN1C(=O)c2ccc3c4c(ccc(c24)C1=O)C(=O)N(CCCNCc1ccccc1OC)C3=O | 14%
24 | CC(O)CN(CC(C)O)N(CC(C)O)CC(C)O (centres undefined) | 121%
25 | COc1ccc(/C=C2\CCCC3=C2N=C2SC=NN2C3c2ccc(OC)c(OC)c2)cc1OC (centres undefined) | 109%
26 | COc1ccc(CN2C(=O)/C(=C\C(=O)c3ccc(OCCN4CCCCC4)cc3)c3ccccc32)cc1 | 97.4%
27 | CCN(CC)CCCNc1c2ccc(Cl)cc2nc2ccc(OC)cc12 | -3.63% (active)
28 | O=C1C=C(OCC=C(C(F)(F)F)C(F)(F)F)c2ccccc2C1=O | 12.4%
29 | Cc1ccc(S(=O)(=O)N/N=C2\CC3CCC2C3)cc1 (centres undefined) | 108%
30 | O=C(O)CS(=O)c1ccc(Cl)cc1 (centres undefined) | 114%
31 | CCN(CC)CCCC(C)Nc1c(C)cnc2cc(Cl)c(C)cc12 (centres undefined) | 117%
32 | Oc1ccc([S+](c2ccc(O)cc2)c2ccc(O)cc2)cc1 | 117%
33 | CC(C)CSc1nc(-c2ccc(F)cc2)c(C#N)c(N2CCCCC2)n1 | 85.5%
34 | CC(=O)Nc1ccc(C(=O)/C=C/c2ccc(N(C)C)cc2)cc1 | 95.7%
35 | CCCCCN1CCN(C(CC(=O)c2ccccc2)C(=O)c2ccccc2)CC1 (centres undefined) | 104%
36 | CCCCCC(=C/c1ccccc1)/C=N/N=C(N)N | -55.7% (active)
37 | CC(=O)c1ccc2c(c1)c1ccccc1n2C | 98.4%
38 | CC1(C)NC(=S)NC1=O | 129%
39 | CC(=O)OCC(=O)[C@@]1(O)[C@H](C)C[C@H]2[C@@H]3C=C(C)C4=Cc5c(cnn5-c5ccc(F)cc5)C[C@]4(C)[C@H]3[C@@H](O)C[C@@]21C | 22.5%
